Source: PubChem BioAssay (NCATS)
Results filed as inconclusive are left out. Unmarked numbers belong to inactive results. Activity calls are given as the source filed them. Calls follow the shape of the dose curve; as a rule, active = well fitted inhibition curve with a large enough effect; inconclusive = small, poorly fitted or top-dose-only effect; inactive = flat fitted curve, though single readings scatter.

tested on: TAB165; test: qHTS profiling for inhibitors of Plasmodium falciparum proliferation (AID 504749); also: nearly all actives have a fitted effect of over 60% in size;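 as to activity, negative = inhibition: 0% = DMSO vehicle and full inhibition = artemisinin control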; conditions: P. falciparum in erythrocytes, SYBR Green DNA, 72 h; series mostly up to 28.7 µM; activity, negative = inhibition: at the top concentration
Outline: (§1)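 Readout was DNA-dye fluorescence from lysed cultures, ex 485/em 535 nm. Parasitized red cells had grown 72 h with compound; data scaled between 0.29 uM artemisinin and DMSO wells and corrected using vehicle-only plates.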
Potency is read from the fitted curve at half-maximal effect.

Row | Structure (SMILES) | activity, negative = inhibition
1 | OC[C@H](S)CS | 2.37%
2 | N[C@H](COP(=O)(O)O)C(=O)O | 13.2%
3 | C[N+]1(C)[C@@H]2CC(OC(=O)[C@@H](CO)c3ccccc3)C[C@@H]1[C@H]1O[C@H]12 (stereo partly specified) | 0.39%
4 | C(=C/c1ccccc1)/CN1CCN(C(c2ccccc2)c2ccccc2)CC1 | -11.2% [at 12.8 µM]
5 | COc1cc2nc(N(C)CCCNC(=O)[C@@H]3CCCO3)nc(N)c2cc1OC | -0.883% [at 12.8 µM]

tested on: W2; test: as above; conditions: P. falciparum in erythrocytes, SYBR Green DNA, 72 h; series mostly up to 28.7 µM; activity, negative = inhibition: at the top concentration
Outline: as §1

Row | Structure (SMILES) | activity, negative = inhibition | Potency
6 | CC(=O)N1CCN(c2ccc(OC[C@@H]3CO[C@@](Cn4ccnc4)(c4ccc(Cl)cc4Cl)O3)cc2)CC1 | -17.4% | 
7 | OC[C@H](S)CS |  | 2.39 µM (active)
8 | N[C@H](COP(=O)(O)O)C(=O)O | 20.5% | 
9 | C[N+]1(C)[C@@H]2CC(OC(=O)[C@@H](CO)c3ccccc3)C[C@@H]1[C@H]1O[C@H]12 (stereo partly specified) | -14.8% | 
10 | C(=C/c1ccccc1)/CN1CCN(C(c2ccccc2)c2ccccc2)CC1 |  | 5.1 µM (active)
11 | COc1cc2nc(N(C)CCCNC(=O)[C@@H]3CCCO3)nc(N)c2cc1OC | 1.27% [at 12.8 µM] | 
